Test results as given in PubChem BioAssay (NCI).
This is part of a sample that, as a whole, favours compounds with a hit. Of some 83,000 tested, about 20% had one in any assay.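 A percent growth of 40 corresponds to 60% growth inhibition; 0 means no net growth; -100 means all cells died. Active threshold: below 10.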 A number with no mark means an inactive call. Calls of active or inactive are those of the source.

Legend:
Assay in all cases: NCI-60 one-dose screen, 48 h (100 = growth as untreated, 0 = no growth, -100 = all killed)
Details in all cases: 10 µM unless noted
[1] = test system: NCI-H23 lung
[2] = test system: NCI-H226 lung
[3] = test system: NCI-H322M lung
[4] = test system: HOP-62 NSCLC
[5] = test system: NCI-H460 lung
[6] = test system: HOP-92 NSCLC
[7] = test system: NCI-H522 lung
[8] = test system: A549/ATCC NSCLC
[9] = test system: 786-0 renal
[10] = test system: COLO 205 colon
[11] = test system: DU-145 prostate
[12] = test system: MALME-3M melanoma
[13] = test system: MDA-MB-231 breast
[14] = test system: RXF 393 renal
[15] = test system: SF-268 CNS
[16] = test system: SF-295 CNS
[17] = test system: SF-539 CNS
[18] = test system: UACC-257 melanoma
[19] = test system: K-562 leukemia

Row | Compound | growth [1] | growth [2] | growth [3] | growth [4] | growth [5] | growth [6] | growth [7] | growth [8] | growth [9] | growth [10] | growth [11] | growth [12] | growth [13] | growth [14] | growth [15] | growth [16] | growth [17] | growth [18] | growth [19]
1 | CC(=O)c1sc(-c2ccccc2)cc1N | 101% | 96.6% | 96.9% | 94.4% | 102% | 97.7% | 72.5% | 76% | 92.7% | 109% | 102% | 112% | 99.6% | 107% | 104% | 99.7% | 97.1% | 90.6% | –
2 | Nc1c(-c2nc3ccccc3c(=O)[nH]2)nnn1-c1ccc(Cl)cc1 | 78.9% | 102% | 78.3% | 57.2% | 56.2% | 101% | 52.5% | 40.6% | 82.2% | 98.6% | 77.3% | 83.3% | 85% | 81.9% | 66.8% | 73.6% | 50.5% | 84.8% | –
3 | CN1CCN(C2=C(Cl)C(=O)c3ccccc3C2=O)CC1 | 55.5% | 94.2% | 97.4% | 94.9% | 92.3% | 102% | 25.1% | 81.4% | 84.7% | 81.4% | – | 4.5% (active) | 41.6% | 101% | – | 84.1% | 105% | 56.5% | 23.1%
4 | Nc1c(-c2nc3ccc(Br)cc3c(=O)[nH]2)nnn1-c1ccccc1 | 82.6% | 107% | 71.5% | 87% | 43.5% | 94.7% | 73.9% | 74.8% | 87.6% | 102% | 62.3% | 86.8% | 82.2% | 103% | 60% | 68% | 90.9% | 95.9% | –
5 | Cn1nnnc1-c1ccc(N)cc1 | 88.7% | 107% | 92.7% | 95.9% | 105% | 96.3% | 84.2% | 95.6% | 93.8% | 110% | 99% | 99.1% | 106% | 111% | 91.7% | 98.1% | 98.8% | 106% | –
6 | CCCCCCCCc1cc[n+](CC(=O)c2ccc(Br)cc2)cc1 | 49.5% | 53.6% | 96.2% | 8% (active) | -84.9% (active) | 24.1% | -91.5% (active) | -84.1% (active) | 16.6% | -89.6% (active) | 37% | -25.4% (active) | 13.8% | -24% (active) | 52.5% | 34% | – | -61.2% (active) | –
7 | CN(C)CCC(O)(Cc1ccccc1)c1ccccc1 (centres undefined) | 100% | 115% | 120% | 111% | 112% | 106% | 116% | 106% | 105% | 107% | – | 114% | 108% | 117% | – | 103% | 103% | 111% | 103%
8 | COc1cc(C(=O)/C=C/c2c(C(F)(F)F)nc3ccccn23)cc(OC)c1OC | -50.3% (active) | -25.5% (active) | 8.14% (active) | -26.9% (active) | -44.4% (active) | 2.54% (active) | -51.4% (active) | 9.73% (active) | -60.9% (active) | – | -25.8% (active) | 7.53% (active) | 13.9% | -68.8% (active) | -36.1% (active) | -14.9% (active) | -92.8% (active) | -9.93% (active) | -9.61% (active)
9 | Cc1cc(Cc2cc(C)cc(C(C)(C)C)c2O)c(O)c(C(C)(C)C)c1 | 23.3% | 58.3% | 75.7% | 68.3% | 8.85% (active) | 18.5% | 29.9% | 27.3% | 57% | – | 43.5% | 67.1% | 57.2% | 40.9% | 49.2% | 6.54% (active) | 62.4% | 59.8% | 13%
